The text below walks through data of PubChem BioAssay.

Experiment [1] in a line: inhibitors of TNFa-induced NFkB p65 translocation, primary screen, imaging, HUVEC, MLSMR starter and 10KST1 sets (AID 438;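 active = inhibition above 20% together with a positive visual image hit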;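 note: compound added about 3h40 before a 20 min TNFalpha stimulation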;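 for inhibition: signal is the nuclear over cytoplasmic p65 intensity ratio per well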). The note with it: HUVEC TNFa-induced p65 nuclear translocation; cell count: measured here: nuclei count (cytotoxicity indicator), at 2.08 µM; inhibition: at 2 µM, stronger effect = higher value, 0% TNFa-plus-vehicle, 100% no-TNFa wells.
A short description of experiment [2]: inhibitors of mutant huntingtin aggregation, primary screen, imaging, exon1htt(103Q)mCFP cells, high-content imaging (AID 483;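 active = visual image review flags a hit and inhibition of aggregation exceeds 20%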;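 note: compound exposure lasted 3 days before fixation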;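 for nuclei count: percent of the per-plate median nuclei count of sample wells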). The conditions noted are these: exon1htt(103Q)mCFP cell line, aggregate imaging, at 2 µM; inhibition of aggregation: stronger effect = higher value; nuclei count: measured here: cell count, toxicity.
The nature of experiment [3]: inhibitors of E-selectin induction by TNFa, primary screen, imaging, HUVEC, immunofluorescence, MLSMR starter and 10KST1 sets (AID 487;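 active = visually confirmed hit in the image check and inhibition above 20%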;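 for inhibition: signal is fraction of cell area covered by stained E-selectin grains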;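 for nuclei count: 100% = median nuclei count of all wells on the same plate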). The note with it: HUVEC TNFalpha-induced E-selectin immunofluorescence imaging, at 2 µM; inhibition: stronger effect = higher value; nuclei count: measured here: cell number, toxicity.
The target in experiment [4] is Voltage-gated potassium channel subunit beta-2 (Rattus norvegicus) (UniProt P62483). Put plainly: KvBeta enzyme negative modulators, primary screen, biochemical, NADPH fluorescence (AID 622;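 active = fluorescence slope higher than the sample average by over 3 SD, cut at about -0.22 in these data, passing the limit was not always enough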;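 note: slope of raw intensity against log time taken from 70 to 1610 s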). The conditions noted are these: recombinant KvBeta, 4-cyanobenzaldehyde reduction, at 10 µM, stronger effect = higher value.
Sequence of Voltage-gated potassium channel subunit beta-2 (Rattus norvegicus) (P62483 whole entry, looked up): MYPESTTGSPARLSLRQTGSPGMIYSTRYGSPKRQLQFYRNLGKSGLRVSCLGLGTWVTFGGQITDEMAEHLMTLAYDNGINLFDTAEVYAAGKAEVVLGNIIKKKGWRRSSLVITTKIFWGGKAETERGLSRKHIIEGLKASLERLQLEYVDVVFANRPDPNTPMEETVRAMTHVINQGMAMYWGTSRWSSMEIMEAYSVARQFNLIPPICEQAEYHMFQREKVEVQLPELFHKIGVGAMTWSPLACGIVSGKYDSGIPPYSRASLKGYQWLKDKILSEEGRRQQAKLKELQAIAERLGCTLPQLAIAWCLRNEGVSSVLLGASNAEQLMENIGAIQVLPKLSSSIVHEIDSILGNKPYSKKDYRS
Experiment [5] shares this target. Kind of experiment: KvBeta positive modulators, primary screen, biochemical, NADPH fluorescence (AID 623).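 Note: fluorescence intensity change per second fitted from 20 to 320 s.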 The conditions noted are these: Recombinant KvBeta, NADPH fluorescence decrease slope, 10 min; at 10 µM; stronger effect = lower value.
Experiment [6] has as its target Alpha-2C adrenergic receptor (Homo sapiens) (UniProt P18825). Kind of experiment: modulators of alpha2C/GIRK thallium flux, primary screen, cell-based, HEK293 alpha2C/GIRK1/2 (AID 624;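 active = fluorescence slope after compound addition differing from the mean of all screened samples at 99.7% confidence, in either direction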;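 note: slope of fluorescence ratio to pre-addition baseline per second over 15 to 24 s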). The note with it: thallium flux BTC fluorescence, at 10 µM, actives lie on both sides.
Experiment [7] is described as follows: inhibitors of Sendai virus-induced IRF3 signaling, primary screen, TLR/RLR signaling modifier project, cell-based, Sendai virus stimulus, luciferase, 10K MLSCN set (AID 602276;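 active = inhibition at or above 50% at 10 µM; inactive = inhibition below 50%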;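 note: firefly luciferase from ISG56 promoter only with Renilla not read in this screen; 0% = Sendai virus plus DMSO and 100% = medium plus DMSO without virus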). The conditions noted are these: HEK293 RL24 IRF3 luciferase reporter, at 10 µM, stronger effect = higher value. In general terms: A reporter such as luciferase makes a cellular process visible.

Experiment [8] in a line: inhibitors of poly I:C-induced TLR3 signaling, primary screen, cell-based, poly I:C stimulus, luciferase, 10K MLSCN set (AID 602277;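 active = inhibition of the reporter signal at or above 50%; inactive = inhibition below 50%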). The note with it: HEK293-TLR3 RL24 IRF3 luciferase reporter, at 10 µM, stronger effect = higher value.

Each structure is given as a SMILES string. Calls of active or inactive are those of the source.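 Rule for the calls, unless noted: active = NADPH fluorescence slope more negative than the mean of all samples by about 3 SD, 99.7% confidence; inactive = the rest.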

Sequence of Alpha-2C adrenergic receptor (Homo sapiens) (P18825 whole entry, looked up): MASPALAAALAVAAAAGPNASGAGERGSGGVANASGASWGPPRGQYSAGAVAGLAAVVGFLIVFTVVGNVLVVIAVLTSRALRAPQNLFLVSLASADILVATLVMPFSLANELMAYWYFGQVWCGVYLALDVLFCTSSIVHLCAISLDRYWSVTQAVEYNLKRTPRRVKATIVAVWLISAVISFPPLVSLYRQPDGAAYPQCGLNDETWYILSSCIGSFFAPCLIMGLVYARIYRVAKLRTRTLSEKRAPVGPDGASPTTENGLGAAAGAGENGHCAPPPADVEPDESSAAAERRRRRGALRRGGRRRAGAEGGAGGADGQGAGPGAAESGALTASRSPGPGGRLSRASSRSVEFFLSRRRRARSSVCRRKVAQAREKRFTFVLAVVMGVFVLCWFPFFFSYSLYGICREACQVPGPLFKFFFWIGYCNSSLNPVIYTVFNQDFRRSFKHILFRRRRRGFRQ

Regarding `Cc1cc(Nc2ccccc2N2CCOCC2)n2ncnc2n1`, in experiment [1], the cell count is 226. Further, the inhibition (as a rule, the change of the read-out against control, counted positive when it falls) was 2% (inactive) in experiment [1], -16.1% (inactive) in experiment [3], 21.9% (inactive) in experiment [7] and 44.1% (inactive) in experiment [8]. Besides, the inhibition of aggregation in experiment [2] was 13.7% (inactive). The nuclei count worked out at 89% in experiment [2] and 97% in experiment [3]. The fluorescence slope in experiment [4] is -0.588 (inactive). Also, the NADPH fluorescence slope in experiment [5] is 7.3e-06 (inactive). The slope in experiment [6] was 0.00567 (inactive).
On to `CC(=O)c1cccc(N(CC(=O)N2CCCC2)S(C)(=O)=O)c1`, for which the cell count in experiment [1] turned out to be 529. The inhibition in experiment [1] is -5.4% (inactive); in experiment [3], -11.1% (inactive); in experiment [7], 13.6% (inactive); in experiment [8], 20% (inactive). For the same compound, in experiment [2], the inhibition of aggregation is 14.6% (inactive). Further, the nuclei count in experiment [2] worked out at 88.4%; in experiment [3], 94.9%. Besides, in experiment [4], the fluorescence slope is -0.467 (inactive). The NADPH fluorescence slope in experiment [5] is 2.1e-05 (inactive). In addition, in experiment [6], the slope is 0.00662 (inactive).
On to `Cc1nc(-c2cccc(N)c2)cs1`, for which, in experiment [1], the cell count is 726. Further, the inhibition in experiment [1] is -11% (inactive); in experiment [3], -35.4% (inactive); in experiment [7] it was -3.62% (inactive); in experiment [8] it was -15.1% (inactive). Further, in experiment [2], the inhibition of aggregation was -14.5% (inactive). In addition, the nuclei count in experiment [2] is 77.8%; in experiment [3], 132%. In experiment [4], the fluorescence slope was -0.514 (inactive). The NADPH fluorescence slope in experiment [5] is -1e-05 (inactive). Further, in experiment [6], the slope is 0.00706 (inactive).
As for `Cc1cc(Oc2ccc(Cl)cc2)nc(-c2ccccc2O)n1`, in experiment [1], the cell count was 612. Besides, the inhibition in experiment [1] is 11.3% (inactive); in experiment [3], -13.1% (inactive); in experiment [7], 3.04% (inactive); in experiment [8], -8.94% (inactive). Besides, the inhibition of aggregation in experiment [2] is 4.5% (inactive). Further, the nuclei count in experiment [2] turned out to be 73.2%; in experiment [3] it was 101%. In addition, in experiment [4], the fluorescence slope is -0.517 (inactive). Moreover, the NADPH fluorescence slope in experiment [5] is 3.7e-05 (inactive). The slope in experiment [6] is 0.00665 (inactive).
Consider `Cc1ccc(C)c2[nH]c(=O)c(CCNC(=O)CC(C)(C)C)cc12`, for which the cell count in experiment [1] is 650. In addition, the inhibition in experiment [1] is -5.3% (inactive); in experiment [3], 16.6% (inactive); in experiment [7], 4.63% (inactive); in experiment [8] it was 16.5% (inactive). Moreover, in experiment [2], the inhibition of aggregation was 33.1% (inactive). In addition, the nuclei count turned out to be 63.8% in experiment [2] and 90.8% in experiment [3]. Also, the fluorescence slope in experiment [4] was -0.557 (inactive). Further, the NADPH fluorescence slope in experiment [5] was -5.3e-05 (inactive). Moreover, the slope in experiment [6] was 0.00614 (inactive).
Turning to `CC1CCCCN1S(=O)(=O)c1ccc(NC(=O)c2cccs2)cc1` (centres undefined), in experiment [1], the cell count is 678. Further, the inhibition was -14.6% (inactive) in experiment [1], -25.1% (inactive) in experiment [3], -0.562% (inactive) in experiment [7] and 5.71% (inactive) in experiment [8]. The inhibition of aggregation in experiment [2] was 25.4% (inactive). Besides, the nuclei count in experiment [2] worked out at 86.3%; in experiment [3], 104%. In addition, in experiment [4], the fluorescence slope was -0.431 (inactive). Also, the NADPH fluorescence slope in experiment [5] is 9.2e-06 (inactive). Also, the slope in experiment [6] was 0.00361 (inactive).
On to `Cn1c(SCc2c(F)cccc2Cl)nnc1-c1cccs1`, for which the cell count in experiment [1] came out at 662. In addition, the inhibition in experiment [1] is 9.6% (inactive); in experiment [3], -9.9% (inactive); in experiment [7], -93.7% (inactive); in experiment [8], -167% (inactive). Further, the inhibition of aggregation in experiment [2] is -11.9% (inactive). Moreover, the nuclei count in experiment [2] came out at 25.4%; in experiment [3] it was 115%. For the same compound, in experiment [4], the fluorescence slope was -0.445 (inactive). Moreover, in experiment [5], the NADPH fluorescence slope is -2.8e-05 (inactive). Also, in experiment [6], the slope was 0.00484 (inactive).
For `CCOC(=O)c1c(C)[nH]c(C(=O)COC(=O)C2CC2C)c1C` (centres undefined), the cell count in experiment [1] was 378. In addition, the inhibition in experiment [1] is 0.3% (inactive); in experiment [3], -20.9% (inactive); in experiment [7], -45.3% (inactive); in experiment [8], -115% (inactive). In experiment [2], the inhibition of aggregation is -161% (inactive). Besides, the results for the nuclei count in experiment [2] and in experiment [3] were 1.8% and 125%, respectively. The fluorescence slope in experiment [4] is -0.504 (inactive). The NADPH fluorescence slope in experiment [5] is -5.4e-05 (inactive). Also, the slope in experiment [6] was 0.00548 (inactive).
Take `O=C(CN1c2cccc3cccc(c23)S1(=O)=O)N1CCOCC1`: the cell count in experiment [1] was determined as 253. Moreover, the inhibition in experiment [1] is -5.5% (inactive); in experiment [3], -59.8% (inactive); in experiment [7], 17% (inactive); in experiment [8] it was 13.6% (inactive). Moreover, in experiment [2], the inhibition of aggregation is 16% (inactive). Further, the nuclei count turned out to be 83% in experiment [2] and 101% in experiment [3]. Moreover, the fluorescence slope in experiment [4] is -0.189 (inactive). For the same compound, in experiment [5], the NADPH fluorescence slope was -1.8e-05 (inactive). Moreover, the slope in experiment [6] was 0.00514 (inactive).
Take `CC(C)(NC(=O)N1CCCC1)c1cccc(C(C)(C)NC(=O)N2CCCC2)c1`: in experiment [1], the cell count worked out at 366. Moreover, the inhibition is -1.8% (inactive) in experiment [1], 21.6% (inactive) in experiment [3], 11.4% (inactive) in experiment [7] and 30.1% (inactive) in experiment [8]. In experiment [2], the inhibition of aggregation is 34.8% (active). Besides, the nuclei count in experiment [2] is 92.3%; in experiment [3] it was 83.8%. Further, in experiment [4], the fluorescence slope is -0.381 (inactive). Also, the NADPH fluorescence slope in experiment [5] is 3e-05 (inactive). For the same compound, in experiment [6], the slope was 0.00445 (inactive).
Turning to `CCOC(=O)c1ccc(NC(=O)CCc2c(C)nc3ncnn3c2C)cc1`, in experiment [1], the cell count stood at 402. Also, the inhibition is 1.9% (inactive) in experiment [1], -138% (inactive) in experiment [3], -2.81% (inactive) in experiment [7] and 7.84% (inactive) in experiment [8]. Further, the inhibition of aggregation in experiment [2] is -19.7% (inactive). Further, the nuclei count in experiment [2] is 107%; in experiment [3] it was 116%. In addition, the fluorescence slope in experiment [4] is -0.508 (inactive). Besides, the NADPH fluorescence slope in experiment [5] is 6.6e-06 (inactive). Further, the slope in experiment [6] was 0.00565 (inactive).
Turning to `CCN(CC)C(=O)c1ccc(CS(=O)(=O)c2ccc(OC)cc2)o1`, in experiment [1], the cell count is 560. In addition, the inhibition in experiment [1] was -2% (inactive); in experiment [3], -67.7% (inactive); in experiment [7] it was -17.1% (inactive); in experiment [8], -10.1% (inactive). The inhibition of aggregation in experiment [2] was 1.4% (inactive). For the same compound, the nuclei count came out at 102% in experiment [2] and 125% in experiment [3]. Besides, the fluorescence slope in experiment [4] was -0.599 (inactive). The NADPH fluorescence slope in experiment [5] is -3e-05 (inactive). In experiment [6], the slope is 0.00698 (inactive).
As for `CC1CC(C)CN(CCCNC(=O)c2ccc3c(c2)NC(=O)C(N2CCCCC2)S3)C1` (centres undefined), the cell count in experiment [1] was found to be 395. The inhibition in experiment [1] is -7.7% (inactive); in experiment [3], -14.9% (inactive); in experiment [7] it was -18.6% (inactive); in experiment [8] it was -14.5% (inactive). Besides, the inhibition of aggregation in experiment [2] is -6.5% (inactive). Besides, the nuclei count worked out at 101% in experiment [2] and 113% in experiment [3]. Further, the fluorescence slope in experiment [4] was -0.317 (inactive). The NADPH fluorescence slope in experiment [5] was 6.4e-06 (inactive). Moreover, the slope in experiment [6] was 0.00531 (inactive).
As for `N#CCCCCn1c(-c2cncs2)nc2ccccc21`, the cell count in experiment [1] turned out to be 431. The inhibition in experiment [1] is 14.1% (inactive); in experiment [3] it was 22.2% (inactive); in experiment [7], 14.5% (inactive); in experiment [8], 15.9% (inactive). Also, the inhibition of aggregation in experiment [2] is 3.5% (inactive). Also, the results for the nuclei count in experiment [2] and in experiment [3] were 101% and 107%, respectively. For the same compound, the fluorescence slope in experiment [4] was -0.385 (inactive). In addition, the NADPH fluorescence slope in experiment [5] was -4.5e-05 (inactive). For the same compound, the slope in experiment [6] was 0.00375 (inactive).
